Results: PubChem BioAssay AID1159580 (chemical genetic matrix, 2015)
Where “and” joins values, the source holds several entries; their conditions need not be identical. Identical values can stand only once. The campaign covered roughly 5,500 compounds. About 2,000 (36%) were called active. Not shown: some 18% with an inconclusive outcome. Rule as the data show it: active = normalized growth mostly below about 0.91 (no sharp cut-off); inconclusive = no clear call, values can overlap the other calls; inactive = mostly above about 0.92. This is one part of the list.

Assay: chemical genetic growth profiling, strain panel (AID 1159580);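 also: tested at 20 µM; growth read once vehicle control cultures reached saturation at 30 °C; 1 = growth at the plate median or of vehicle wells; lower values mean less growth of the strain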
Conditions: S. cerevisiae deletion strains, growth OD

Measured: normalized growth

CC(=O)O[C@H]1C[C@@H](OC(C)=O)C(C)(C)C2CC(=O)[C@]3(C)C(CC[C@@]4(C)[C@H](c5ccoc5)OC(=O)[C@H]5O[C@]543)[C@]21C (some centres not stated)
inactive: locus YAL021C, strain ccr4, hits give low values 0.973 | locus YAL026C, strain drs2, hits give low values 0.982 | locus YAL030W, strain snc1, hits give low values 0.989 | locus YBL061C, strain skt5, hits give low values 0.993 | locus YBR009C, strain hhf1, hits give low values 0.99 | locus YBR021W, strain FUR4, hits give low values 0.984 | locus YBR023C, strain chs3, hits give low values 1.01 | locus YBR171W, strain sec66, hits give low values 0.999 | locus YBR229C, strain ROT2, hits give low values 0.999 | locus YBR231C, strain swc5, hits give low values 1.01 | locus YBR279W, strain paf1, hits give low values 0.969 | locus YCL011C, strain gbp2, hits give low values 0.998 | locus YCL016C, strain dcc1, hits give low values 0.997 | locus YCL029C, strain bik1, hits give low values 1.01 | locus YCL061C, strain MRC1, hits give low values 0.99 | locus YCL069W, strain vba3, hits give low values 0.99 | locus YCR088W, strain abp1, hits give low values 0.988 | locus YDL005C, strain med2, hits give low values 0.985 | locus YDL035C, strain GPR1, hits give low values 0.982 | locus YDL040C, strain nat1, hits give low values 0.999 | locus YDL074C, strain BRE1, hits give low values 0.981 | locus YDL101C, strain DUN1, hits give low values 1.02 | locus YDL185W, strain tfp1, hits give low values 0.998 | locus YDL192W, strain arf1, hits give low values 1 | locus YDR001C, strain nth1, hits give low values 0.976 | locus YDR069C, strain doa4, hits give low values 0.989 | locus YDR101C, strain arx1, hits give low values 0.997 | locus YDR137W, strain rgp1, hits give low values 0.974 | locus YDR159W, strain sac3, hits give low values 0.973 | locus YDR162C, strain NBP2, hits give low values 1 | locus YDR195W, strain ref2 0.94 | locus YDR297W, strain sur2, hits give low values 0.988 | locus YDR318W, strain mcm21, hits give low values 1.01 | locus YDR334W, strain swr1, hits give low values 0.983 | locus YDR335W, strain msn5, hits give low values 0.98 | locus YDR388W, hits give low values 1.01 | locus YDR392W, strain spt3, hits give low values 0.997 | locus YDR502C, strain sam2, hits give low values 1.03 | locus YEL003W, strain gim4, hits give low values 0.991 | locus YEL037C, strain rad23, hits give low values 0.988 | locus YEL061C, strain CIN8 (second series), hits give low values 0.994 | locus YER015W, strain faa2, hits give low values 0.994 | locus YER016W, strain bim1, hits give low values 0.991 | locus YER110C, hits give low values 1.02 | locus YER111C, strain swi4, hits give low values 1 | locus YER155C, strain BEM2 (second series), hits give low values 0.992 | locus YER155C, strain BEM2, hits give low values 1.01 | locus YER167W, strain BCK2, hits give low values 0.997 | locus YFR010W, strain ubp6, hits give low values 0.981 | locus YGL078C, strain dbp3, hits give low values 1.03 | locus YGL086W, strain mad1, hits give low values 1.01 | locus YGL167C, strain pmr1, hits give low values 0.997 | locus YGL173C, strain kem1, hits give low values 0.99 | locus YGL227W, strain vid30, hits give low values 0.993 | locus YGL240W, strain doc1, hits give low values 1.01 | locus YGL248W, strain PDE1, hits give low values 1 | locus YGL253W, strain hxk2, hits give low values 0.988 | locus YGR078C, strain PAC10, hits give low values 1.02 | locus YGR135W, strain pre9, hits give low values 1.06 | locus YGR252W, strain gcn5, hits give low values 0.994 | locus YHR013C, strain ard1, hits give low values 0.998 | locus YHR027C, strain rpn1, hits give low values 0.994 | locus YHR030C, strain SLT2, hits give low values 0.969 | locus YHR079C, strain IRE1 (second series), hits give low values 1.02 | locus YHR079C, strain IRE1, hits give low values 0.966 | locus YHR094C, strain hxt1, hits give low values 1.02 | locus YHR129C, strain ARP1, hits give low values 1.01 | locus YHR142W, strain chs7, hits give low values 1.01 | locus YHR200W, strain rpn10, hits give low values 1.02 | locus YIL066C, strain RNR3, hits give low values 0.998 | locus YIL073C, strain SPO22, hits give low values 1.32 | locus YIL125W, strain kgd1, hits give low values 1.01 | locus YIR030C, strain dcg1, hits give low values 1.01 | locus YJL092W, strain hpr5, hits give low values 0.994 | locus YJL095W, strain BCK1 (second series), hits give low values 0.996 | locus YJL095W, strain BCK1, hits give low values 1.04 and 0.973 | locus YJL115W, strain asf1, hits give low values 0.973 | locus YJL129C, strain trk1, hits give low values 0.991 | locus YJL134W, strain LCB3, hits give low values 1 | locus YJL154C, strain vps35, hits give low values 0.986 | locus YJL164C, strain tpk1, hits give low values 0.994 | locus YJL166W, strain qcr8, hits give low values 0.993 | locus YJL168C, strain set2, hits give low values 1.01 | locus YJL187C, strain SWE1 (second series), hits give low values 1.02 | locus YJL187C, strain SWE1, hits give low values 0.988 | locus YJR043C, strain POL32, hits give low values 0.958 | locus YJR066W, strain TOR1, hits give low values 0.915
